Hit rate of the full screen: of about 340,000 compounds, about 4,200 (1.2%) were called active. The entries come from a sample that favours actives as a whole. A number with no mark means an inactive call.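 The calls were made as follows: active = inhibition above the mean of all tested compounds plus 3 SD (cut at about 24% in these data); inactive = the rest.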
molecular target: Platelet-activating factor acetylhydrolase IB subunit alpha2 (Homo sapiens) (UniProt P68402); assay: PAFAH1B2 enzyme inhibitors, primary screen, biochemical, fluorescence polarization, human (AID 492953); conditions: recombinant PAFAH1B2, FP-rhodamine activity probe, at 3.39 µM, hits give high values;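 also: 0% = enzyme with DMSO and 100% = wells lacking PAFAH1B2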
Sequence (P68402 whole entry, looked up): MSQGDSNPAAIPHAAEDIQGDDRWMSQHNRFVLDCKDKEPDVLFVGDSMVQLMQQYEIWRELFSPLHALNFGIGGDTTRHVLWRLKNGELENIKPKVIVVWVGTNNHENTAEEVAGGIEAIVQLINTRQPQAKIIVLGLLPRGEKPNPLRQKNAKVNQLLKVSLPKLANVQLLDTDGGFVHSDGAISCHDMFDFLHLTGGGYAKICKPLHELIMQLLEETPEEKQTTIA

| Compound | inhibition |
| --- | --- |
| Cc1ccc(S(=O)(=O)NC2CCCCCC2)cc1 | 11.5% |
| C=CCNC(=O)CCCOc1cccc(C)c1 | -2.13% |
| CC(=O)N1CCC(C(=O)OCc2ccc(Cl)cc2)(c2ccccc2)CC1 | 7.86% |
| COc1cc2c(cc1OC)C1C(=O)c3cc(OS(C)(=O)=O)c(OC)cc3C1N(C)C2=O (configuration not stated) | 0.81% |
| Nc1cccnc1Sc1ccccc1 | 4.02% |
| O=C(Cc1cccs1)N(CC1CCCO1)C1(C(=O)NC2CCCCC2)CCCCC1 (configuration not stated) | 2.99% |
| C=CC[C@@H](CC(=O)N[C@H](CO)Cc1ccccc1)C(=O)N[C@H](C)COC(=O)[C@@H](CC=C)Cc1ccc(F)cc1 | 26.8% (active) |
| CCC1(CC)Cc2ccccc2-c2nc(CCl)[nH]c(=O)c21 | 4.98% |
| COc1cccc2c1C(=O)c1c(O)c3c(c(O)c1C2=O)CC(O)(C(C)=NNC(=O)c1ccc(Cl)c(Cl)c1)CC3OC1CC(N)C(O)C(C)O1 (configuration not stated) | 52.5% (active) |
| O=C(CC(=O)c1cccnc1)c1ccccc1 | 0.07% |
| O=C(NCCc1c[nH]c2ccc(Cl)cc12)c1ccc([N+](=O)[O-])cc1 | 3.76% |
| CCOc1cc(/C=C(/C#N)c2ccc(Cl)cc2)cc(Cl)c1OCC(=O)O | 71.1% (active) |
| COc1ccc(Br)cc1/C=N/Nc1ccc(S(=O)(=O)Nc2ccccc2C(=O)O)cc1[N+](=O)[O-] | 4.57% |
| CC1=NN(/C(=N\c2nnc(C)s2)Nc2ccccc2)[C@H](c2ccc(C)cc2)S1 | 6.77% |
| Cc1ccc(S(=O)(=O)N2CCC(C(=O)N3CCCCCCC3)CC2)cc1 | -2.62% |
| COc1ccc(C(=O)NNc2cc(C)nc(NNC(=O)c3ccc(OC)cc3)n2)cc1 | 24.3% (active) |
| COC(=O)C1=C(N)Oc2cc(C)[nH]c(=O)c2C1c1ccc(Cl)cc1 (configuration not stated) | -2.03% |
| CCOC(=O)c1c(C)[nH]c2c1-c1ccccc1C(=O)C2=O | 46.4% (active) |
| Cc1cccc(NS(=O)(=O)c2ccc([N+](=O)[O-])cc2)n1 | 1.97% |
| Clc1ccc2c(c1)C1=C(C(c3ccncc3)O2)C(c2ccc(Br)cc2)n2ncnc2N1 (configuration not stated) | 2.64% |
| C/C(=N\NC(=O)Cc1ccccc1[N+](=O)[O-])c1cccnc1 | 4.87% |
| CCn1c(SCC(=O)Nc2nc(C)cs2)nnc1C(C)NC(=O)c1ccccc1 (configuration not stated) | 8.33% |
| Nc1ccn(C2CC(O)C(CO)O2)c(=O)n1 (configuration not stated) | 4.72% |

| Compound | inhibition |
| --- | --- |
| COC(=O)[C@@H]1C[C@H]2CC[C@H](O)C[C@H]2N1Cc1ccc(N2CCN(C)CC2)cc1 | -3.13% |
| Cc1ccc(C(=O)N/C(=C/c2ccc(-c3cccc([N+](=O)[O-])c3)o2)C(=O)NCCCN(C)C)cc1 | 1.95% |
| Cn1c(Cn2nnc3ccccc32)nnc1SCC(=O)c1ccccc1F | 4.6% |
| NNC(=O)CSc1nnc(-c2ccccc2)n1-c1ccccc1 | 17.7% |
| Oc1ccc(N=Nc2nccs2)c(O)c1 | 35.3% (active) |
| Nc1ccc2nc3c(=O)[nH]c(=S)[nH]c3nc2c1 | 33.8% (active) |
| Cc1ccc(NC(=O)CCCNC(=O)c2ccc(Cl)cc2)cc1S(=O)(=O)N1CCOCC1 | 2.83% |
| O=C(CNC(=O)c1cc(S(=O)(=O)N2CCOCC2)ccc1N1CCCC1)Nc1ccc(F)c(F)c1 | -4.31% |
| O=C1NC2(CCCCCC2)C(=O)N1CCS(=O)(=O)Oc1ccccc1 | 7.86% |
| Cc1ccc(SCC(=O)Nc2ncc(C)s2)cc1 | 26.1% (active) |
| COc1ccc(C2(CNC(=O)C(c3ccccc3)c3ccccc3)CCOCC2)cc1OC | -0.88% |
| CC(NC(=O)CC1SC(N)=NC1=O)c1ccccc1 (configuration not stated) | 3.61% |
| COc1ccc(-c2csc3ncnc(N4CCN(S(=O)(=O)c5cccc(F)c5)CC4)c23)cc1 | 5.03% |
| COc1ccc(/C(C)=N/N2CCOCC2)c(O)c1 | 3.71% |
| COc1cc2c(cc1OC)C(Cc1cc(OC)c(OC)cc1[N+](=O)[O-])=NCC2 | 0.33% |
| CC1CC(=S)Nc2ccccc2N1Cc1ccccc1 (configuration not stated) | 7.13% |
| CSC1=NC2(C)CCCCC2C12C=CC(=O)C=C2 (configuration not stated) | 24.6% (active) |
| O=S1(=O)CCOC[C@H](Cc2ccccc2)N1Cc1ccccc1Br | 4.8% |
| CCN(Cc1ccccc1)S(=O)(=O)c1cc2c3c(c1)CCN3C(=O)CC2 | 8.31% |
| N#Cc1c(-c2ccccc2)nc(SCc2cccc(C(F)(F)F)c2)[nH]c1=O | 14.2% |
| COc1ccc(-c2cn(-c3ccc(C)cc3)c(=O)n2CC(=O)Nc2ccc(OC)c(OC)c2)cc1 | 2.69% |
| COc1ccc(S(=O)(=O)NCCc2cc3ccc(C)c(C)c3[nH]c2=O)cc1 | 24.7% (active) |
| O=C1Nc2cc(Cl)c(Cl)cc2N(O)N1c1cc(Cl)cc(Cl)c1 | 6.99% |

| Compound | inhibition |
| --- | --- |
| CCCNC(=O)CN(Cc1ccccc1F)S(=O)(=O)c1ccc(C)cc1 | 4.33% |
| C/C(=N\Nc1ccc(Cl)nn1)c1ccccc1O | -0.23% |
| C=CC[C@@H](CC(=O)N[C@H](CO)Cc1ccccc1)C(=O)N[C@@H](COC(=O)[C@@H](CC=C)Cc1ccc(F)cc1)Cc1c[nH]c2ccccc12 | -1.64% |
| O=C(Cc1ccc(S(=O)(=O)N2CCOCC2)s1)Nc1ccc(Br)c(C(F)(F)F)c1 | -4.41% |
| CC(C)C[C@H]1CN([C@@H](CC(C)C)CN2CCC[C@@H]2CN2C(=O)C(=O)NC[C@@H]2Cc2ccccc2)C(=O)C(=O)N1CCc1ccccc1 | 1.5% |
| O=C(c1cccc(F)c1)N1CCC(O)(c2cccnc2)CC1 | 1.64% |
| Cc1ccc(NC(=O)N2CCSc3ccccc32)cc1 | 7.44% |
| CC(=O)OCC(=O)C1(O)CCC2C3CC(C)C4=CC(=O)CCC4(C)C3C(O)CC21C (configuration not stated) | 1.34% |
| O=C(CSc1nc(C2CC2)nc2ccccc12)Nc1cccc(O)c1 | -0.49% |
| CC(C)Cn1c(N2CCN(C(=O)/C=C/c3ccccc3)CC2)nc2ccccc21 | 28.8% (active) |
| Cc1ccccc1NC(=O)N1CCCC1C(=O)NCc1ccccc1 (configuration not stated) | 3.76% |
| COC(=O)c1sccc1NS(=O)(=O)c1ccc(F)cc1F | 0.87% |
| CCn1c(CNC(=O)c2cc(OC)c(OC)c(OC)c2)cc2cc(C)ccc21 | 2.65% |
| COc1ccc(CC(NC(C)=O)C(=O)NC2CCN(C(=O)Nc3ccc(C#N)cc3)CC2)cc1OC (configuration not stated) | 2.86% |
| CCOC(=O)c1c(NC(=O)CSc2cn(CC)c3ccccc23)sc2c1CCC2 | -2.98% |
| C=CCn1c(-c2ccc3[nH]c(C)c(C)c3c2)n[nH]c1=S | -1.88% |
| Cc1ccc(S(=O)(=O)CCC(=O)OCC(=O)NCCc2ccc(S(N)(=O)=O)cc2)cc1 | -1.78% |
| COc1ccccc1N1CCN(S(=O)(=O)c2ccc(Cl)cc2)CC1 | 31.7% (active) |
| CC(C)C(c1nnnn1CCc1ccccc1)N1CCN(C(=O)c2ccco2)CC1 (configuration not stated) | 3.54% |
| CCO/N=C(/C)c1c(O)cc(-c2ccccc2)n(-c2ccccc2)c1=O | 7.22% |
| O=C(Nc1ccccc1)C1CC(=O)n2c(nc3ccccc32)N1 (configuration not stated) | -1.27% |
| C/C(=N\OCC(=O)O)c1ccc(Cl)cc1 | 9.56% |
| C=C(C)c1cccc(C(C)(C)NC(=O)NC2CCCC2)c1 | 4.81% |

| Compound | inhibition |
| --- | --- |
| CN(CC(=O)Nc1ccc(Cl)cc1)C(=O)CNC(=O)c1ccc2ccccc2c1 | 29% (active) |
| COc1ccc(C)cc1NC(=S)Nc1ccccc1SC | 9.46% |
| CC(NC(=O)Nc1cccc([N+](=O)[O-])c1)c1ccc2c(c1)OCO2 (configuration not stated) | 0.41% |
| O=C(COc1ccc(Cl)cc1)NCCS(=O)(=O)N1CCN(c2ccc(F)cc2)CC1 | 28.6% (active) |
| O=C(O)c1[nH]c2ccccc2c1C(c1cccc(O)c1)c1c(C(=O)O)[nH]c2ccccc12 | 94.6% (active) |
| Cc1ccc(S(=O)(=O)NCCNC(C)c2ccc(Br)cc2)cc1 (configuration not stated) | 23% |
| Cc1ccc(S(=O)(=O)NCCCn2ccnc2)cc1C(=O)NC(C)C | 2.08% |
| O=C(C1CCN(CC2CCCCC2)CC1)N1CCCC1 | 0.2% |
| C=CCNC(=O)CCCC(=O)NCC=C | 2.09% |
| NC(=O)COc1ccc(/C=N/NC(=O)C2CCCN2S(=O)(=O)c2ccc(Cl)cc2)cc1 (configuration not stated) | 2.71% |
| O=c1[nH]c(/C=C\c2cccc(C(F)(F)F)c2)nc(O)c1[N+](=O)[O-] | 27.5% (active) |
| CCCc1cc(=O)n2[nH]c(SCc3ccccc3)nc2n1 | 13.6% |
| COc1ccccc1C(=O)NCC(=O)NCCSc1ccc(Br)cc1 | 27.3% (active) |
| COCC1CCCN(Cc2cn[nH]c2-c2cc3ccccc3o2)C1 (configuration not stated) | -0.69% |
| CCC(=O)N1CCC(C(N)=O)(N2CCCCC2)CC1 | -0.67% |
| COc1ccc(S(=O)(=O)N2CCOCC2)cc1C(=O)NC1CCCCC1 | 2.51% |
| O=C(COc1ccccc1Cl)Nc1ccccc1C(=O)NC1CC1 | 0.96% |
| CC(=O)Nc1ccc(S(=O)(=O)Oc2ccc(Br)cc2C(=S)N2CCOCC2)cc1 | 0.45% |
| Clc1ccc(CSc2nnc([C@@H]3CCCN3)o2)cc1 | 24.3% (active) |
| Cc1ccc(C(=O)OCC(=O)NCc2ccc3c(c2)OCO3)s1 | -1.11% |
| Cc1cc2oc(=O)cc(CN(C)Cc3ccc(OC(F)F)cc3)c2cc1Cl | -0.62% |
| CC1CCCCC1NC(=O)COc1ccc(C#N)cc1 (configuration not stated) | 2.44% |
| COc1ccccc1N1CCN(S(=O)(=O)c2ccc3c(c2)NC(=O)CS3)CC1 | -1.51% |

From PubChem BioAssay AID492953 (The Scripps Research Institute Molecular Screening Center, 2010)
